Experimental data published in PubChem BioAssay (NCI).
Compounds without any hit were thinned out: in the full panel of roughly 79,000, 15% have a hit. No stated cut-off is given here; in the data, active means growth inhibition above about 70%; inactive means the rest.

How the values were obtained:
[1] = NCI Yeast Anticancer Drug Screen. Data for the rad50 strain (AID 155);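 further: 0% = growth of vehicle-only cultures of the same strain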; details: S. cerevisiae rad50 strain growth inhibition, stronger effect = higher value; at 50.0 µM unless noted
Summary of the method: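 Genetically altered yeast (DNA repair pathway); compound treatment; growth inhibition vs vehicle ctrl.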

[2] = NCI Yeast Anticancer Drug Screen. Data for the mec2-1 strain (AID 157); details: S. cerevisiae mec2-1 strain, stronger effect = higher value; at 50.0 µM unless noted
Summary of the method: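 Strain: mec2-1 (DNA repair/cell cycle alteration). Compound exposure, then growth measured; inhibition expressed relative to vehicle.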

[3] = NCI Yeast Anticancer Drug Screen. Data for the sgs1 mgt1 strain (AID 161);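 further: 0% = growth of cultures given vehicle only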; details: S. cerevisiae sgs1 mgt1 strain, stronger effect = higher value; at 50.0 µM unless noted
Summary of the method: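 Test agents were incubated with a DNA-repair-mutant yeast strain. Growth was then read and compared against vehicle-treated controls.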

[4] = NCI Yeast Anticancer Drug Screen. Data for the cln2 rad14 strain (AID 165);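 further: 0% = growth equal to vehicle treated cultures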; details: S. cerevisiae cln2 rad14 strain, stronger effect = higher value; at 50.0 µM unless noted
Summary of the method: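 Compounds are applied to the cln2 rad14 yeast strain, and growth is then compared with that of vehicle-treated cultures to give inhibition.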

[5] = NCI Yeast Anticancer Drug Screen. Data for the bub3 strain (AID 167); details: S. cerevisiae bub3 mutant strain, stronger effect = higher value; at 50.0 µM unless noted
Summary of the method: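 Yeast carrying a defined mutation is treated with each compound, and growth is compared with that of vehicle-exposed cells to give inhibition.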

[6] = NCI Yeast Anticancer Drug Screen. Data for the mlh1 rad18 strain (AID 175); details: S. cerevisiae mlh1 rad18 strain growth inhibition, stronger effect = higher value; at 50.0 µM unless noted
Summary of the method: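 Read-out is yeast growth inhibition, calculated against vehicle-only controls. The compound was applied to a strain engineered with DNA damage repair alterations.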

Measured: growth inhibition

CC(=O)OC(C(=O)NNC(=O)OC(C)(C)C)c1ccccc1 (stereo unspecified)
inactive: [1] -35.6% | [2] -49.4% | [3] -38% | [4] -19.4% | [5] -13.4% | [6] -29.2%

Cc1cc(C)c2c(=O)n(-c3ccccc3C)c(=S)n(-c3ccccc3C)c2n1
inactive: [1] 31.4% | [2] 8.35% | [3] 2.25% | [4] 1.95% | [5] -4.1% | [6] 24.7%

COC(=O)C(Br)C(CCCN1C(=O)c2ccccc2C1=O)OC (stereo unspecified)
inactive: [1] 27.5% | [2] 7.55% | [3] 45.9% | [4] 8.5% | [5] 39.9% | [6] 19.1%

C=C(NC(=O)C(c1ccccc1)c1ccccc1)C(=O)O
inactive: [1] 21.6% | [2] 11.7% | [3] -1.15% | [4] -25.1% | [5] -1.9% | [6] 17.4%

COc1ccc2c(c1[N+](=O)[O-])CC[C@@H]1[C@@H]2CC[C@]2(C)C(=O)CC[C@@H]12
inactive: [1] 20.9% | [2] 21.1% | [3] 0% | [4] 37% | [5] 12.1% | [6] -30.9%

O=c1[nH]nc(Cc2ccccc2)n1C1CCCC1
inactive: [1] -1.55% | [2] -5.3% | [3] -12.6% | [4] -17.8% | [5] -9.6% | [6] -1.05%
